Measurements from the supplement of paper PMC3334620.
In all, about 33,000 sequences were measured (“E-score (-0.5 to 0.5)”: median about -0.016, highest 2% from about 0.32 on). The entries come from a sample that favours the highest values as a whole.

Each sequence was assayed against T1, Stp1 (UniProt B3LFK1) (assay: PBM E-score (8-mer binding enrichment) (E-score (-0.5 to 0.5)); higher = stronger / more preferred TF binding). Settings: protein concentration: 200 nM; construct: GST-full length.
T1 sequence: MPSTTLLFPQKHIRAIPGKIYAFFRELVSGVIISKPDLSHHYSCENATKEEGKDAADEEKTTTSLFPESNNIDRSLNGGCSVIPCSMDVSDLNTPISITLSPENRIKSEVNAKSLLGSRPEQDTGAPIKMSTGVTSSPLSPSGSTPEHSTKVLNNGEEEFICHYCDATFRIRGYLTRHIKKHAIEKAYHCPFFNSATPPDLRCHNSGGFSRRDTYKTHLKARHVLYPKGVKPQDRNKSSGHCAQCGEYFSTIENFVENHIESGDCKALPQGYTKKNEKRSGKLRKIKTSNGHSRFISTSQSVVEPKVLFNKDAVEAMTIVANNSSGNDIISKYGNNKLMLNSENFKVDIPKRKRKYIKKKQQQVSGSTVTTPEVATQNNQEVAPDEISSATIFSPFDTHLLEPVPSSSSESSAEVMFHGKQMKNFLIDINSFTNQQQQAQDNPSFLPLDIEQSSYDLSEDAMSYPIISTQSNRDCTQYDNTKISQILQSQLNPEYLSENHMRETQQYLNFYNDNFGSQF
Outline: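 Masliner-normalised scans of fluorescent anti-GST signal were the basis for scoring. That signal came from GST-tagged yeast transcription factors applied at about 100-200 nM to double-stranded universal all-10-mer Agilent arrays on fresh or once-stripped slides. Each ungapped eight-base word, pooled with its reverse complement, received an E-score from the Universal PBM Analysis Suite.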

Row | Sequence | PBM E-score
1 | CAACGCCC | 0.0959
2 | ACCGGCTC | -0.0667
3 | TGCCGCAA | 0.333
4 | ATGGCGTG | 0.102
5 | AGGGTCAT | -0.233
6 | GCCGCTTA | 0.39
7 | CCCTCTTC | -0.308
8 | CCAACATC | -0.127
9 | CACAGCCC | -0.172
10 | AAGGCGCT | 0.396
11 | GGCGCCCC | 0.284
12 | AAGCAGGC | -0.277
13 | GCACGTGC | 0.352
14 | TAGGCACA | 0.132
15 | AGCGGGAT | 0.0317
16 | CTGAAAGC | 0.0435
17 | ACAGGCAC | -0.047
18 | ACGCACCG | 0.0649
19 | GCCGTACA | 0.459
20 | CGAAAGGA | -0.102
21 | AGACACGA | -0.124
22 | CGCCACAC | 0.324
23 | GAGGCCAA | -0.164
24 | ACCTTTCT | -0.0776
25 | CCGCCGGA | 0.0267

Row | Sequence | PBM E-score
26 | CCAGAGAG | -0.245
27 | AGGGCGAT | 0.0677
28 | CGGCGGCA | 0.418
29 | AGTGGCAA | 0.162
30 | AGCCTTCA | 0.108
31 | ACTCCAGG | -0.175
32 | AAGCGCTG | -0.0462
33 | AAGGCAAA | 0.247
34 | AACCGTGC | 0.26
35 | AAGCTGGG | -0.164
36 | ACGGCTTA | 0.375
37 | GCCACGGA | 0.163
38 | ATGGCTCG | -0.0567
39 | CCTAACAC | 0.067
40 | GCGCGGCC | 0.4
41 | ACGTGCCC | 0.18
42 | GACGGCCA | -0.0395
43 | CACACGGA | 0.253
44 | ATGCGCCG | 0.413
45 | GGAGGCAC | 0.148
46 | GGCCGTGA | 0.126
47 | CGTAAGGA | -0.0941
48 | CGTGCCGA | 0.352
49 | GAGCCGCA | 0.448
50 | CAGCTACG | -0.14

Row | Sequence | PBM E-score
51 | CCTCCTCG | -0.21
52 | AGCCGCAA | 0.188
53 | AGTGCAGG | -0.0709
54 | AGCCGCGG | 0.376
55 | GACCTTTA | -0.0597
56 | ACGGCACC | 0.484
57 | CCCGTGCC | 0.33
58 | AGCGGCGC | 0.452
59 | CACGGTAG | -0.0367
60 | AGTCGAAC | -0.146
61 | CCGTTCCG | 0.318
62 | AGCGCCCC | 0.0659
63 | CCGGCTTC | -0.0259
64 | CGAGCTAG | -0.0273
65 | ACCGTGCG | 0.371
66 | AATGTGCG | 0.18
67 | CGGGTGGA | -0.162
68 | AGGACGGC | 0.324
69 | ATTCTCAA | 0.152
70 | GCGTGCGA | -0.0235
71 | CCACACGC | 0.158
72 | CGCAAAAG | 0.0708
73 | CCCTTGCA | -0.163
74 | CCTTTCCG | 0.0145
75 | CCGCACCA | 0.237

Row | Sequence | PBM E-score
76 | ACGTTCCG | -0.106
77 | CCGGCATC | -0.0881
78 | CATGCGGG | 0.0548
79 | GCCGCCCA | 0.111
80 | CGTGCGAC | 0.0732
81 | CCCCAGTC | -0.324
82 | CCTACGGA | -0.13
83 | AGCGAACT | 0.00922
84 | ACTCTCCC | -0.159
85 | CCGGCAGC | -0.063
86 | ACCTCACC | -0.128
87 | AGGGTCGC | 0.0437
88 | GAGGAGGC | 0.00167
89 | AAGTGCCC | 0.079
90 | GTTCCATA | -0.164
91 | CGGCAGAC | 0.0714
92 | GCCGGCAC | 0.273
93 | AAGCAGGA | -0.113
94 | CCGTATCC | 0.316
95 | CGGCGGAA | 0.328
96 | CGCGCGCA | 0.272
97 | TACGTAAA | 0.189
98 | ACAATCAT | -0.00872
99 | TCGTGCAA | 0.288
100 | CAAGGCGG | 0.101

Row | Sequence | PBM E-score
101 | CCGCGGGC | 0.215
102 | GGCGCCCA | 0.311
103 | CGGCATGA | 0.346
104 | CAATGCCA | 0.0614
105 | AAGCCGAG | -0.0198
106 | ATATCTAA | 0.0738
107 | GCCGTGAA | 0.361
108 | GTCACAAA | -0.0375
109 | CTTTCTCC | -0.244
110 | ACTGCCGC | 0.412
111 | GAAGTGAC | -0.0146
112 | CAATCCAC | -0.128
113 | ACGGCATA | 0.45
114 | ACAGTCGG | -0.0418
115 | GATGCCGC | 0.466
116 | GTAACTAA | 0.0925
117 | ATTGCCGA | 0.177
118 | CTCCGTAC | 0.184
119 | ATGCGGAA | 0.164
120 | AAGCCGAA | 0.116
121 | GGGCGATA | -0.147
122 | CCTTACAG | 0.0881
123 | AACGCTCC | -0.122
124 | CCGGCTCA | 0.0597
125 | CCACCTGC | -0.021

Row | Sequence | PBM E-score
126 | AGCGTGCC | 0.126
127 | TAGGCGCA | 0.155
128 | TATATATA | 0.345
129 | CCGCGCCG | 0.462
130 | GACGGCGA | 0.4
131 | CCTCGCAG | -0.0486
132 | CCCTTGTA | -0.178
133 | ACGGCTCT | 0.454
134 | GGTTTGAA | 0.0901
135 | CAACGGGG | -0.104
136 | CGCCAACG | 0.0633
137 | ATCACGGA | -0.0235
138 | GATCGCAA | 0.0331
139 | AGCGCAGA | -0.0529
140 | AATGCCGC | 0.465
141 | CTCACGGA | 0.0462
142 | ACAAACGG | 0.352
143 | ACGGCACG | 0.484
144 | TCCTTGCA | -0.0871
145 | AAAAGAAG | 0.19
146 | CTGCGCCC | -0.113
147 | CACGGCGA | 0.474
148 | ACGGCGCA | 0.482
149 | CCGGCAAA | 0.116
150 | GCTGCTGA | 0.189

Row | Sequence | PBM E-score
151 | ACCGCCGA | 0.0744
152 | GGAAGGAA | -0.0797
153 | CGAGGCTC | 0.131
154 | CGGCGAAG | 0.292
155 | ATAGCCGC | 0.298
156 | AGGCCGCC | -0.0139
157 | AGGCTCAA | 0.0744
158 | AAAGCACT | -0.0405
159 | CTCTACCA | -0.0433
160 | CCTACGCC | -0.0289
161 | CGGCAAAG | 0.264
162 | GAAGTATA | 0.169
163 | GAACGGCC | 0.233
164 | AACGGCTG | 0.0994
165 | ACGGGTTG | -0.0319
166 | AGGCCAGA | -0.103
167 | AAAAACGC | 0.125
168 | TATCAATA | 0.0831
169 | AGGCATAG | 0.15
170 | CCGTATCA | 0.327
171 | AGATCCAA | 0.0566
172 | CCGGCACA | 0.106
